Results taken from PubChem BioAssay AID1159580 (chemical genetic matrix, 2015).
Screen size: about 5,500 compounds; about 2,000 (36%) were called active. Roughly 18% stayed inconclusive and do not appear here. This is one part of the list. A number with no mark means an inactive call. No stated cut-off is given here; in the data, active means normalized growth mostly below about 0.91 (no sharp cut-off); inconclusive means no clear call, values can overlap the other calls; inactive means mostly above about 0.92.

Assay: chemical genetic growth profiling, strain panel (AID 1159580);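 further: tested at 20 µM; growth read once vehicle control cultures reached saturation at 30 °C; 1 = growth at the plate median or of vehicle wells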
Conditions: growth OD

With Nc1c2ccccc2nc2ccccc12 (tested in a mixture with another compound) the normalized growth (S. cerevisiae deletion strains, locus YKL009W, strain mrt4, stronger effect = lower value) was 0.811 (active), the normalized growth (S. cerevisiae deletion strains, locus YKL068W, stronger effect = lower value) was 0.969 and the normalized growth (S. cerevisiae deletion strains, locus YKL085W, strain MDH1 (second series), stronger effect = lower value) was 0.899 (active). For the same molecule, the normalized growth (S. cerevisiae deletion strains, locus YKL085W, strain MDH1, stronger effect = lower value) was 0.899 (active), the normalized growth (S. cerevisiae deletion strains, locus YKL160W, strain elf1, stronger effect = lower value) was 0.597 (active) and the normalized growth (S. cerevisiae deletion strains, locus YKL190W, strain CNB1, stronger effect = lower value) was 0.717 (active). The normalized growth (S. cerevisiae deletion strains, locus YKR001C, strain vps1, stronger effect = lower value) was 0.292 (active), the normalized growth (S. cerevisiae deletion strains, locus YKR026C, strain gcn3, stronger effect = lower value) was 0.957 and the normalized growth (S. cerevisiae deletion strains, locus YKR091W, strain srl3, stronger effect = lower value) was 0.95. The normalized growth (S. cerevisiae deletion strains, locus YLL001W, strain dnm1, stronger effect = lower value) was 0.603 (active), the normalized growth (S. cerevisiae deletion strains, locus YLL026W, stronger effect = lower value) was 0.707 (active) and the normalized growth (S. cerevisiae deletion strains, locus YLL041C, strain sdh2, stronger effect = lower value) was 0.897 (active). For the same molecule, the normalized growth (S. cerevisiae deletion strains, locus YLR027C, strain aat2, stronger effect = lower value) was 0.604 (active), the normalized growth (S. cerevisiae deletion strains, locus YLR039C, strain RIC1, stronger effect = lower value) was 0.601 (active) and the normalized growth (S. cerevisiae deletion strains, locus YLR058C, strain SHM2, stronger effect = lower value) was 0.538 (active). The normalized growth (S. cerevisiae deletion strains, locus YLR102C, strain apc9, stronger effect = lower value) was 0.943, the normalized growth (S. cerevisiae deletion strains, locus YLR113W, strain HOG1, stronger effect = lower value) was 0.506 (active) and the normalized growth (S. cerevisiae deletion strains, locus YLR221C, strain rsa3, stronger effect = lower value) was 0.634 (active). For the same molecule, the normalized growth (S. cerevisiae deletion strains, locus YLR258W, strain gsy2, stronger effect = lower value) was 0.603 (active), the normalized growth (S. cerevisiae deletion strains, locus YLR262C, strain YPT6 (second series), stronger effect = lower value) was 0.573 (active) and the normalized growth (S. cerevisiae deletion strains, locus YLR262C, strain YPT6, stronger effect = lower value) was 0.604 (active). The normalized growth (S. cerevisiae deletion strains, locus YLR268W, strain sec22, stronger effect = lower value) was 0.622 (active), the normalized growth (S. cerevisiae deletion strains, locus YLR320W, strain mms22, stronger effect = lower value) was 0.507 (active) and the normalized growth (S. cerevisiae deletion strains, locus YLR330W, strain CHS5, stronger effect = lower value) was 0.826 (active). The normalized growth (S. cerevisiae deletion strains, locus YLR342W, strain FKS1 (second series), stronger effect = lower value) was 0.662 (active), the normalized growth (S. cerevisiae deletion strains, locus YLR342W, strain FKS1, stronger effect = lower value) was 0.945 and the normalized growth (S. cerevisiae deletion strains, locus YLR357W, strain rsc2, stronger effect = lower value) was 1.11. The normalized growth (S. cerevisiae deletion strains, locus YLR370C, strain arc18, stronger effect = lower value) was 0.803 (active), the normalized growth (S. cerevisiae deletion strains, locus YLR371W, strain rom2, stronger effect = lower value) was 0.98 and the normalized growth (S. cerevisiae deletion strains, locus YLR384C, strain iki3, stronger effect = lower value) was 0.932. For the same molecule, the normalized growth (S. cerevisiae deletion strains, locus YLR418C, strain cdc73, stronger effect = lower value) was 0.723 (active), the normalized growth (S. cerevisiae deletion strains, locus YML016C, strain PPZ1, stronger effect = lower value) was 0.714 (active) and the normalized growth (S. cerevisiae deletion strains, locus YML032C, strain rad52, stronger effect = lower value) was 0.37 (active). For the same molecule, the normalized growth (S. cerevisiae deletion strains, locus YML120C, strain ndi1, stronger effect = lower value) was 0.439 (active), the normalized growth (S. cerevisiae deletion strains, locus YML124C, strain tub3, stronger effect = lower value) was 0.84 (active) and the normalized growth (S. cerevisiae deletion strains, locus YMR058W, strain fet3, stronger effect = lower value) was 0.69 (active). The normalized growth (S. cerevisiae deletion strains, locus YMR078C, strain ctf18, stronger effect = lower value) was 0.642 (active), the normalized growth (S. cerevisiae deletion strains, locus YMR125W, strain sto1, stronger effect = lower value) was 0.963 and the normalized growth (S. cerevisiae deletion strains, locus YMR129W, stronger effect = lower value) was 0.844 (active). The normalized growth (S. cerevisiae deletion strains, locus YMR205C, strain PFK2, stronger effect = lower value) was 0.669 (active), the normalized growth (S. cerevisiae deletion strains, locus YMR223W, strain ubp8, stronger effect = lower value) was 0.579 (active) and the normalized growth (S. cerevisiae deletion strains, locus YMR231W, strain pep5, stronger effect = lower value) was 0.94. For the same molecule, the normalized growth (S. cerevisiae deletion strains, locus YMR263W, strain SAP30, stronger effect = lower value) was 0.746 (active), the normalized growth (S. cerevisiae deletion strains, locus YMR307W, strain GAS1, stronger effect = lower value) was 0.806 and the normalized growth (S. cerevisiae deletion strains, locus YNL067W, strain RPL9B, stronger effect = lower value) was 0.477 (active). For the same molecule, the normalized growth (S. cerevisiae deletion strains, locus YNL071W, strain lat1, stronger effect = lower value) was 0.958, the normalized growth (S. cerevisiae deletion strains, locus YNL128W, strain TEP1, stronger effect = lower value) was 0.76 (active) and the normalized growth (S. cerevisiae deletion strains, locus YNL153C, strain GIM3, stronger effect = lower value) was 0.701 (active). The normalized growth (S. cerevisiae deletion strains, locus YNL183C, strain NPR1, stronger effect = lower value) was 0.483 (active), the normalized growth (S. cerevisiae deletion strains, locus YNL209W, strain ssb2, stronger effect = lower value) was 0.729 (active) and the normalized growth (S. cerevisiae deletion strains, locus YNL233W, strain BNI4, stronger effect = lower value) was 0.707 (active). The normalized growth (S. cerevisiae deletion strains, locus YNL248C, strain rpa49, stronger effect = lower value) was 0.599 (active), the normalized growth (S. cerevisiae deletion strains, locus YNL250W, strain rad50, stronger effect = lower value) was 0.782 (active) and the normalized growth (S. cerevisiae deletion strains, locus YNL271C, strain bni1, stronger effect = lower value) was 0.891 (active). For the same molecule, the normalized growth (S. cerevisiae deletion strains, locus YNL298W, strain CLA4, stronger effect = lower value) was 0.858 (active), the normalized growth (S. cerevisiae deletion strains, locus YNL307C, strain MCK1, stronger effect = lower value) was 0.439 (active) and the normalized growth (S. cerevisiae deletion strains, locus YNL322C, strain KRE1 (second series), stronger effect = lower value) was 0.981. The normalized growth (S. cerevisiae deletion strains, locus YNL322C, strain KRE1, stronger effect = lower value) was 0.771 (active), the normalized growth (S. cerevisiae deletion strains, locus YNR049C, strain mso1, stronger effect = lower value) was 0.899 (active) and the normalized growth (S. cerevisiae deletion strains, locus YNR052C, strain pop2, stronger effect = lower value) was 0.732 (active). The normalized growth (S. cerevisiae deletion strains, locus YOL006C, strain TOP1, stronger effect = lower value) was 0.475 (active), the normalized growth (S. cerevisiae deletion strains, locus YOL012C, strain htz1) was 2.2 [resistant] (active) and the normalized growth (S. cerevisiae deletion strains, locus YOL147C, strain pex11, stronger effect = lower value) was 0.832 (active). For the same molecule, the normalized growth (S. cerevisiae deletion strains, locus YOR001W, strain rrp6, stronger effect = lower value) was 0.508 (active), the normalized growth (S. cerevisiae deletion strains, locus YOR061W, strain CKA2, stronger effect = lower value) was 0.744 (active) and the normalized growth (S. cerevisiae deletion strains, locus YOR069W, strain VPS5, stronger effect = lower value) was 0.825 (active). The normalized growth (S. cerevisiae deletion strains, locus YOR070C, strain gyp1, stronger effect = lower value) was 0.732 (active), the normalized growth (S. cerevisiae deletion strains, locus YOR080W, strain dia2, stronger effect = lower value) was 0.816 (active) and the normalized growth (S. cerevisiae deletion strains, locus YOR083W, strain WHI5, stronger effect = lower value) was 0.56 (active). The normalized growth (S. cerevisiae deletion strains, locus YOR106W, strain vam3, stronger effect = lower value) was 0.529 (active), the normalized growth (S. cerevisiae deletion strains, locus YOR136W, strain idh2, stronger effect = lower value) was 0.866 (active) and the normalized growth (S. cerevisiae deletion strains, locus YOR144C, strain elg1, stronger effect = lower value) was 0.766 (active). For the same molecule, the normalized growth (S. cerevisiae deletion strains, locus YOR184W, strain ser1, stronger effect = lower value) was 0.535 (active), the normalized growth (S. cerevisiae deletion strains, locus YOR231W, strain MKK1, stronger effect = lower value) was 0.41 (active) and the normalized growth (S. cerevisiae deletion strains, locus YOR265W, strain rbl2, stronger effect = lower value) was 0.851 (active). The normalized growth (S. cerevisiae deletion strains, locus YOR270C, strain vph1, stronger effect = lower value) was 0.577 (active), the normalized growth (S. cerevisiae deletion strains, locus YOR290C, strain snf2, stronger effect = lower value) was 0.379 (active) and the normalized growth (S. cerevisiae deletion strains, locus YOR316C, strain cot1, stronger effect = lower value) was 0.938. The normalized growth (S. cerevisiae deletion strains, locus YPL051W, strain arl3, stronger effect = lower value) was 0.628 (active), the normalized growth (S. cerevisiae deletion strains, locus YPL055C, strain LGE1, stronger effect = lower value) was 0.572 (active) and the normalized growth (S. cerevisiae deletion strains, locus YPL078C, strain atp4, stronger effect = lower value) was 0.727 (active). For the same molecule, the normalized growth (S. cerevisiae deletion strains, locus YPL106C, strain sse1, stronger effect = lower value) was 0.779 (active), the normalized growth (S. cerevisiae deletion strains, locus YPL240C, strain hsp82, stronger effect = lower value) was 0.618 (active) and the normalized growth (S. cerevisiae deletion strains, locus YPL241C, strain CIN2, stronger effect = lower value) was 0.935. For the same molecule, the normalized growth (S. cerevisiae deletion strains, locus YPL256C, strain CLN2, stronger effect = lower value) was 0.499 (active), the normalized growth (S. cerevisiae deletion strains, locus YPR119W, strain clb2, stronger effect = lower value) was 0.85 (active) and the normalized growth (S. cerevisiae deletion strains, locus YPR141C, strain kar3, stronger effect = lower value) was 1. The normalized growth (S. cerevisiae deletion strains, locus YPR163C, strain tif3, stronger effect = lower value) was 0.964, the normalized growth (S. cerevisiae deletion strains, locus YPR167C, strain met16, stronger effect = lower value) was 0.699 (active) and the normalized growth (S. cerevisiae deletion strains, strain wtn01, stronger effect = lower value) was 0.549 (active). For the same molecule, the normalized growth (S. cerevisiae strains, strain wild type, stronger effect = lower value) was 0.698 (active).
